# Data as given in PubChem BioAssay AID488969 (Vanderbilt High Throughput Screening Facility, 2010).
# Over roughly 110,000 compounds, “z-score” has its median near -0.1; the highest 2% begin near 2. Shown is part of a subset that was picked to be rich in the highest values. Activity calls are given as the source filed them.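 The calls were made as follows: active = z-score in the third read window above 3 or below -3; inactive = the rest.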
# Biological target: Metabotropic glutamate receptor 8 (Rattus norvegicus) (UniProt P70579)
# Assay: mGluR8 Gi/Go-coupled signaling modulation – cell-based, rat, thallium flux, HTS, primary screen (AID 488969)
# Conditions: HEK293 rat mGluR8, GIRK (G protein-gated inwardly rectifying potassium channel) thallium flux, FluoZin2; at 10 µM; stronger effect = higher value; submaximal glutamate (EC20) added with thallium
# Metabotropic glutamate receptor 8 (Rattus norvegicus), sequence (P70579 whole entry, looked up): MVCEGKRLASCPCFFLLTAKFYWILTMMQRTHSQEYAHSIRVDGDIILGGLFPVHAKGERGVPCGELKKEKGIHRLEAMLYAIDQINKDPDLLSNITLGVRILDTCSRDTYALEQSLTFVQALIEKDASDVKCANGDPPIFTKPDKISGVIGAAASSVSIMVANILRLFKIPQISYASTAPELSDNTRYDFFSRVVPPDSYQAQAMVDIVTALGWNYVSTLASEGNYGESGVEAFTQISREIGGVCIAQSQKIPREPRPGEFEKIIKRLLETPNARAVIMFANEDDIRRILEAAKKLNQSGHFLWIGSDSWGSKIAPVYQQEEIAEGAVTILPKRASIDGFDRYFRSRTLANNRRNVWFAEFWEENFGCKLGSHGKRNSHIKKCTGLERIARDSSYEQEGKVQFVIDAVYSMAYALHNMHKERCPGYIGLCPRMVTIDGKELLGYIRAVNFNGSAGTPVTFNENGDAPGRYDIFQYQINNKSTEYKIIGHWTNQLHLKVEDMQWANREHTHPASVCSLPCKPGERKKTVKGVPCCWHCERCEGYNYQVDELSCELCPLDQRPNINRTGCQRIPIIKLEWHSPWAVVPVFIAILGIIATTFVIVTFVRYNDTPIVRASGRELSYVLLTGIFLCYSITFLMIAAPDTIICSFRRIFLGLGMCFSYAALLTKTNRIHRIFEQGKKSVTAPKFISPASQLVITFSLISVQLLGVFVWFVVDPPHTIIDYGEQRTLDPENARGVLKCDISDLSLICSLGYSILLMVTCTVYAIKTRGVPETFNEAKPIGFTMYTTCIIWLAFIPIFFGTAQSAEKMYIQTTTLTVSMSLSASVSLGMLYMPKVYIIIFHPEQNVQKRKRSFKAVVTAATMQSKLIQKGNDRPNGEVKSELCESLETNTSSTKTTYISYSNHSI
row,Structure (SMILES),z-score
1,CC1CN(C(=O)C2CCCCC2)C(C)CN1C(=O)C1CCCCC1 (centres undefined),11.1 (active)
2,Cc1c(C2Nc3ccccc3NC3=C2C(=O)CC(C)(C)C3)cnn1C (centres undefined),4.64 (active)
3,OC(COc1ccccc1)Cn1c2ccccc2c2ccccc21 (centres undefined),-0.0732
4,CC(C)CCn1c(CN2CCN(Cc3ccccc3)CC2)nc2c1c(=O)[nH]c(=O)n2C,5.8 (active)
5,CCC(=O)Nc1c(-c2ccc(OC)cc2)c(=O)c2ccccc2n1C,2.76
6,Cc1ccc2nsnc2c1NC(=S)NC(=O)c1ccco1,6.75 (active)
7,COc1ccc(C(=O)Oc2ccc(/C=N/NC(=O)Cc3ccc([N+](=O)[O-])cc3)cc2)cc1,0.194
8,CCOC(=O)c1cnc2ccc(C)cc2c1Sc1ccc(F)cc1,-0.262
9,CCCCOC(=O)n1c(=S)oc2cc(Cl)ccc21,-0.00789
10,O=C(c1ccccc1)c1ccc(OCCCN2CCCCC2)cc1,1.54
11,CCSc1nnc(NC(=O)c2cccc3ccccc23)s1,-0.316
12,Cc1ccc(-n2c(Cc3cccn3C)nnc2SCC(=O)Nc2cc(C)on2)cc1,-0.345
13,C=CCOC(=O)Nc1c(C(=O)OC)[nH]c2ccc(Cl)cc12,-0.103
14,CCOc1ccc2c(c1)c(N=Nc1cccc(C(=O)O)c1)c(O)n2C,-0.0674
15,CCOC12CC(C)(C)CC(C)(CC3=C1C(=O)CC(C)(C)C3)C2 (centres undefined),2.32
16,Cc1c(C(=O)NCc2ccccc2)oc2ccc(S(=O)(=O)N3CCC4(CC3)OCCO4)cc12,-0.293
17,COc1ccc(-c2cc(C(F)F)n3ncc(C(=O)N4CCN(C)CC4)c3n2)cc1,-0.201
18,O=C(O)C1[C@H]2C(=O)N(C3CCCC3)C[C@]23C=C[C@H]1O3 (some centres undefined),0.231
19,CCOC(=O)CN1NC2(CCCCC2)NC1=S,0.284
20,CCOCC(=O)Nc1nnc(C)s1,1.02

row,Structure (SMILES),z-score
1,CCSc1nc2[nH]ncc2c(=O)[nH]1,-0.145
2,CC(C)OC(=O)CC12CN3CN(C1)CC(CC(=O)OC(C)C)(C3)C2=O,3.43 (active)
3,CCOC(=O)/C(C#N)=C\C1=C(N2CCCC2)CC(C)(C)OC1,0.457
4,O=C1/C(=C/c2ccc(F)cc2)SC(=S)N1Nc1ncc(C(F)(F)F)cc1Cl,0.426
5,Oc1c(C=NCc2ccncc2)sc2ccccc12,2.11
6,CCn1cc(C(=O)OCC(=O)c2cc(C)n(-c3ccccc3F)c2C)c(=O)c2ccc(C)nc21,-0.711
7,CCC(=O)n1nc(-c2ccccc2)nc1N,-0.874
8,COc1ccc(CNC(=O)CSCc2cccc(Cl)c2)cc1,-0.235
9,CC(C)c1c(O)nc(SCC(=O)N2CCOCC2)[nH]c1=O,-0.357
10,CC12CC3CC(C)(C1)CC(C(=O)NC(=S)N1CCCCC1)(C3)C2,8.62 (active)
11,Cn1cccc1Cc1nnc(SCC(=O)N2CCN(c3ccccc3)CC2)n1-c1ccc(F)cc1,-0.223
12,O=S(=O)(Nc1cccnc1)c1cc(Cl)ccc1Cl,-0.00571
13,CC(C)OC(=O)CC12CN(C)CC(CC(=O)OC(C)C)(CN(C)C1)C2=O,0.458
14,CC(=O)N1CCC2(CC1)C(C#N)=C(N)OC1=C2C(=O)CC(C)(C)C1,0.05
15,COc1ccc(N=C/C=C2\C=C(c3ccccc3)OC(C)(C)O2)cc1,-0.461
16,CCOC(=O)CC12CN3CN(C1)CC(CC(=O)OCC)(C3)C2=O,-0.0089
17,COc1ccccc1S(=O)(=O)Nc1cccc(-c2nnc3n2CCCCC3)c1,-0.163
18,CCn1cc(C(=O)N2CCN(Cc3ccc4c(c3)OCO4)CC2)c(=O)c2ccc(C)nc21,-0.451
19,O=C(NC(=S)N1CCOCC1)C12CCC3CC(CC(C3)C1)C2,0.411
